Screens (PubChem BioAssay)
S16 viability: Cell viability qHTS assay in S16 Pmp22-F2sN cells; S16 Pmp22-F2sN Schwann cells viability, CellTiter-Glo, 24 h; 0.48% of 43,000 active; Potency, µM (series often up to 57.5 µM), without a hit: at the top dose activity change, negative = cytotoxicity, hits mostly cytotoxic; further: potency means the concentration at half of the fitted maximal effect; on the % scale 0 is the no-effect control and ±100 the full control effect; nearly all actives have a fitted effect of over 65% in size
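Seed 500-1,000 S16 Pmp22-F2sN cells per well in phenol-red-free DMEM with 10% heat-inactivated FBS; pin-add 23 nL compound; incubate 24 h at 37C; add CellTiter-Glo, wait 15 min protected from light; read luminescence.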
PMP22 txn: Cell-based coincidence reporter assay to measure PMP22 gene transcription in S16 Pmp22-F2sN cells - Primary screen; Potency, µM (highest dose often 57.5 µM), for the others: at the highest dose activity change, negative = inhibition, most hits filed as inhibitors; S16 Pmp22-F2sN Schwann cells (luciferase reporters placed in the Pmp22 gene), FLuc/NLuc coincidence luminescence, 24 h; 2% of 43,000 active; AID 1508649, 2021; active means clear falling dose curves in both reporters; inconclusive means both reporters move, but less clearly or upward; inactive means either reporter flat; the % is the NLuc reporter signal; further: potency means the concentration at half of the fitted maximal effect; on the % scale 0 is the no-effect control and ±100 the full control effect
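S16 Schwann cells carrying FLuc/NLuc coincidence reporter in the Pmp22 3' UTR treated with compound 24 h at 37C; FLuc then NLuc luminescence read sequentially by dual-luciferase reagents.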
GALK inhibitor: qHTS Assay for Inhibitors of Human Galactokinase (GALK): NCGC Sytravon Library Screen | P51570 | recombinant GALK, Kinase-Glo ATP luminescence, 1 h | Potency, µM (highest dose often 57.5 µM), for the others: at the top dose activity, negative = inhibition, usual class: inhibitors | 44,000 tested, under 10 active;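 further: plate controls were full GALK reaction for no effect and reaction lacking GALK for full effect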
Target sequence (P51570 whole entry, looked up): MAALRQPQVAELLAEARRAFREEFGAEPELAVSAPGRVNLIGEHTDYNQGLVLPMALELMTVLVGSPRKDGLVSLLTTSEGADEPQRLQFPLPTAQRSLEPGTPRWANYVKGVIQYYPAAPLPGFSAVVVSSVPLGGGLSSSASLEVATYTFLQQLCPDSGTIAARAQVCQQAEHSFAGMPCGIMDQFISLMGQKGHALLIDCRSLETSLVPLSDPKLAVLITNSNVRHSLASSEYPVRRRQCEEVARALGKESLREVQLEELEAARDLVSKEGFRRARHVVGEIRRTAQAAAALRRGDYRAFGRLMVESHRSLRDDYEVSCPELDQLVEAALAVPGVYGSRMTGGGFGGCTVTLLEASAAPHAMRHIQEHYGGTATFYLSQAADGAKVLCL
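Compounds were pinned into ATP buffer, then GALK-galactose mix was added (final 5 nM enzyme, 35 uM ATP, 100 uM galactose, pH 8.0). After 1 h at room temperature, Kinase-Glo Plus was added and luminescence read.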
pS6 MEF inh: Acumen qHTS Assay for Inhibitors of the mTORC1 Signaling Pathway in MEF (Tsc2-/-, p53-/-) Cells: Sytravon | Tsc2-/- p53-/- MEF, phospho-rpS6 immunofluorescence/PI, 24 h | Potency, µM (doses to about 38.3 µM), inactives show at the highest dose activity change, negative = inhibition, actives largely listed as inhibitors | 0.78% of 44,000 active;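 further: potency means the concentration at half of the fitted maximal effect; plate controls were DMSO for no effect and rapamycin for full effect; nearly all actives have a fitted effect of over 50% in size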
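Readout is phospho-S6 Alexa 488 signal normalized to PI per well, reported as % active cells with thresholds set from rapamycin (7.5 nM) and DMSO controls. Cells: Tsc2-/-, p53-/- MEFs, 24 hrs compound at 37 C; PI cell number serves as viability.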
TSG101-PTAP inh: qHTS Validation Assay for Inhibitors of HIV-1 Budding by Blocking the Interaction of PTAP/TSG101: Sytravon Library Screen | Fluorescence polarization, FITC-PTAP peptide/Tsg101, 20 min | 44,000 tested, under 10 active | Tumor susceptibility gene 101 protein (Homo sapiens), Q99816 | Potency, µM (highest dose often 115 µM), most hits filed as inhibitors; further: potency means the concentration at half of the fitted maximal effect; 0% is about no effect
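FITC-labeled PTAP peptide (50 nM final) binding to Tsg101 binding domain (10 uM final) read by fluorescence polarization after 20 min at r.t. in HEPES pH 7.5 buffer. Actives by CRC class, <25 µM.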
NLuc sat counter: Biochemical NLuc saturation counterscreen for small molecule modulators of PMP22 gene expression - Nano-Glo assay. shares compounds with PMP22 txn. Secreted NLuc enzyme (filtered S16 cell medium), Nano-Glo luminescence. Potency, µM (series often up to 57.5 µM), for the others: top-dose activity change, negative = inhibition, usual class: inhibitors. 4% of 690 active. AID 1508638, 2021; further: potency means the concentration at half of the fitted maximal effect; on the % scale 0 is the no-effect control and ±100 the full control effect
NLuc Km counter: Biochemical coelenterazine-based NLuc counterscreen for small molecule modulators of PMP22 gene expression - Km assay | AID 1508639, 2021 | secreted NLuc enzyme, coelenterazine luminescence, Km conditions | Potency, µM (series often up to 57.5 µM), for inactives: at the top dose activity change, negative = inhibition, most hits filed as inhibitors | shares compounds with PMP22 txn | 5% of 690 active; further: potency means the concentration at half of the fitted maximal effect; on the % scale 0 is the no-effect control and ±100 the full control effect
FLuc counter: Biochemical FLuc counterscreen for small molecule modulators of PMP22 gene expression. shares compounds with PMP22 txn. purified P. pyralis FLuc, luminescence, 10 min. Potency, µM (titrated, usually from 57.5 µM), inactives show at the top dose activity, negative = inhibition, hits mostly inhibitors. 690 tested, under 10 active; further: % of control where 0% means no effect
S16 viab conf: Cell viability qHTS assay in S16 Pmp22-F2sN cells - Confirmatory screen | shares compounds with PMP22 txn | S16 Schwann cells viability, CellTiter-Glo ATP luminescence, 24 h | Potency, µM (titrated, usually from 57.5 µM), inactives show at the top dose activity change, negative = viability loss, most hits filed as cytotoxic | 7% of 690 active | AID 1508641, 2021; further: potency means the concentration at half of the fitted maximal effect; on the % scale 0 is the no-effect control and ±100 the full control effect
PMP22 txn cnf: Cell-based coincidence reporter assay to measure PMP22 gene transcription in S16 Pmp22-F2sN cells - Confirmatory screen; shares compounds with PMP22 txn; S16 Schwann cells Pmp22-F2sN, dual luciferase, 24 h; Potency, µM (titrated, usually from 57.5 µM), for inactives: at the highest dose activity change, negative = inhibition, hits mostly inhibitors; 22% of 690 active; AID 1508646, 2021; active means clear falling dose curves in both reporters; inconclusive means both reporters move, but less clearly or upward; inactive means either reporter flat; the % is the FLuc reporter signal; further: potency means the concentration at half of the fitted maximal effect
* hit, by the source's call; i = inactive; ? = inconclusive; / = no result given. Sampled rows, rich in hits. Any-hit rate of the full collection: about 2.8%. Unless noted, the call rests on the fitted dose curve; in most records, active means well fitted curve in the direction sought with a large enough effect; inconclusive means small, poorly fitted or top-dose-only effect, or another doubt; inactive means no such curve, though single readings can be large; an effect the other way counts as inactive or inconclusive.

SMILES	S16 viability	PMP22 txn	GALK inhibitor	pS6 MEF inh	TSG101-PTAP inh	NLuc sat counter	NLuc Km counter	FLuc counter	S16 viab conf	PMP22 txn cnf
CCOC(=O)c1cccc(NC(=O)CN2C(=O)c3ccccc3Sc3ncccc32)c1	5.7%	-49.2%	3.3%	-14.0%	i	/	/	/	/	/
O=C(CCCn1c(=O)c2ccccc2n(CC(=O)Nc2ccc(F)cc2F)c1=O)NCc1ccccc1Cl	13.4%	?	-11.0%	-8.1%	i	/	/	/	/	/
COc1ccc(NC(=O)Cn2c(=O)n(Cc3ccccc3Cl)c(=O)c3cc(OC)c(OC)cc32)cc1OC	23.9%	13.4µM*	1.1%	-5.6%	i	-0.6%	4.9%	-2.3%	11.3%	2.1%
Cn1c(=O)cc(SCC(=O)N2CCN(c3ccccc3F)CC2)c2cc(Cl)ccc21	-2.0%	?	0.0%	-2.5%	i	/	/	/	/	/
Cc1cccc(Cn2c(=O)n(Cc3ccc4c(c3)OCO4)c(=O)c3oc4ccccc4c32)c1	-2.1%	3.3%	-9.0%	-1.1%	i	/	/	/	/	/
Cc1ccc(CN(Cc2cccn2-c2nnc(N3CCCC3=O)s2)C(=O)Nc2ccccc2C(F)(F)F)cc1	?	18.9µM*	-2.8%	0.0%	i	?	?	-0.3%	-2.5%	-22.3%
